Rows were chosen to be rich in hits. Some 10% of all compounds tested hit in one or more screens of this group.
KB-V1 MDR tox: kills drug-selected multidrug resistant KB-V1 cells | AID 1347076 | hit rate 3.4% among 400,000 | KB-V1 MDR cells viability, CellTiter-Glo, 72 h | Potency, µM (titrated, usually from 46.1 µM), most hits filed as cytotoxic; also: % is scaled to controls: 0 for no effect and ±100 for the full control effect; nearly all actives have a fitted effect of over 60% in size
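KB-V1 MDR subline cells in DMEM (phenol-red free, 10% FBS) exposed to compounds in qHTS concentration series for 72 h at 37 degrees C. Viability read by CellTiter-Glo luminescence; concentration-effect curves fitted after normalization and correction.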
SW480 rereplic: inducers of DNA re-replication in SW480 colon cancer cells; SW480 DNA re-replication, Hoechst DNA content imaging, 48 h; hit rate 1.8% among 340,000; Potency, µM (titrated, usually from 46.1 µM), without a hit: at the highest dose re-replication activation, hits mostly activators; also: % of control where 0% means no effect; nearly all actives have a fitted effect of over 55% in size
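Cells (250 per well) received 23 nL compound or DMSO by pin tool and were kept 48 hr at 37 C, 5% CO2. Nuclei were then stained with Hoechst for 40 min and scanned for DNA content.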
KB-3-1 cytotox: KB-3-1 parental cell cytotoxicity. Potency, µM (titrated, usually from 46.1 µM), usual class: cytotoxic. KB-3-1 viability, CellTiter-Glo ATP luminescence, 72 h. hit rate 1.4% among 400,000; also: % is scaled to controls: 0 for no effect and ±100 for the full control effect; nearly all actives have a fitted effect of over 60% in size
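Here the drug-naive KB-3-1 line serves as comparator for MDR sub-line selectivity; cells received compound titrations, 72 h at 37 °C, then CellTiter-Glo readout.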
MCF10A rereplic: induces DNA re-replication in MCF 10a normal breast cells; MCF 10A DNA re-replication, Hoechst nuclear intensity, 48 h; Potency, µM (doses to about 46.1 µM), for inactives: top-dose activity, positive = re-replication, hits mostly activators; hit rate 2.9% among 350,000; also: % of control where 0% means no effect; nearly all actives have a fitted effect of over 50% in size
VP16 counter: inhibits Gal4-VP16 luciferase reporter, ROR gamma counter-screen; Drosophila S2 Gal4-VP16 UAS-luciferase, luminescence, 20 h; Potency, µM (top dose mostly 53.6 µM), for the others: top-dose activity, negative = inhibition, hits mostly inhibitors; hit rate 3.5% among 310,000; AID 2546;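 also: Gal4-VP16 expression switched on by copper sulfate through the metallothionein promoter; % is scaled to controls: 0 for no effect and ±100 for the full control effect; nearly all actives have a fitted effect of over 50% in size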
RORg inh: inhibitors of mouse ROR gamma transcriptional activity. P51450. Drosophila S2 Gal4-RORgamma UAS-luciferase reporter, 20 h. Potency, µM (series often up to 53.6 µM), inactives show at the highest dose activity change, negative = inhibition, usual class: inhibitors. hit rate 5.4% among 310,000. AID 2551; also: % is scaled to controls: 0 for no effect and ±100 for the full control effect; nearly all actives have a fitted effect of over 60% in size
Target sequence (P51450 whole entry, looked up, the tested form may be a part): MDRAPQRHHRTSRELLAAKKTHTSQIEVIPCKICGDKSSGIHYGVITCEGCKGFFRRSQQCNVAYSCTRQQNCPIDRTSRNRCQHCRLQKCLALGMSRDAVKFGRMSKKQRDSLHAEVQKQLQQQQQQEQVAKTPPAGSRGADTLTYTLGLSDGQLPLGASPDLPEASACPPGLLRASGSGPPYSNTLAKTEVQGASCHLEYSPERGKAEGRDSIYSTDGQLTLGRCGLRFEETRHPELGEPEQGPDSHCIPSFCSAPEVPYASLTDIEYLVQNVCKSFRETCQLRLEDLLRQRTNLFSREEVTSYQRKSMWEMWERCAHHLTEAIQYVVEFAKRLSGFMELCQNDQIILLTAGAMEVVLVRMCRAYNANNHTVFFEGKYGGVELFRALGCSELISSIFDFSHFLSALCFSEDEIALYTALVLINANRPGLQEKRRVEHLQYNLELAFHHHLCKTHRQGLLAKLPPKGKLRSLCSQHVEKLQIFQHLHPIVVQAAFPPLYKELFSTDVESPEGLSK
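Using a luciferase readout, inhibitors were identified by reduced reporter activity in Drosophila cells coexpressing a copper-inducible Gal4–ROR gamma fusion and UAS-driven Photinus luciferase, incubated 20 hr after 700 uM copper sulfate.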
Numbers without * were called inactive; i = inactive; ? = inconclusive; . = not tested or not shown; ! = not confirmed by another sample; [ ] = dose if it differs, or a comment. Calls follow the shape of the dose curve; as a rule, active = well fitted curve in the direction sought with a large enough effect; inconclusive = small, poorly fitted or top-dose-only effect, or another doubt; inactive = no such curve, though single readings can be large; an effect the other way counts as inactive or inconclusive. Potency is read from the fitted curve at half-maximal effect.

SMILES	KB-V1 MDR tox	SW480 rereplic	KB-3-1 cytotox	MCF10A rereplic	VP16 counter	RORg inh
CN(C)CCCNC(=O)c1cc2sc3ccccc3c2s1	i	?	i	7.3µM*	-1%	-20%
COc1cc(-c2nnc(-c3cc(OC)c(OC)c(OC)c3)o2)cc(OC)c1OC	i	-7%	?	1%	4%	25%
CCOc1ccc(N(C(=O)/C=C/C(=O)Nc2cc(C)on2)C(C(=O)NC2CCCC2)c2ccccc2C)cc1 (centres undefined)	?	-4%	9.2µM*	-1%	-10%	35%
Cc1cccc(C)c1NC(=O)CSc1nccn1C	i	.	i	.	.	.
O=C(CSc1n[nH]c(-c2ccc(Cl)cc2Cl)n1)Nc1ccccn1	16µM*	-5%	i	2%	8%	-48%
COCCn1c(C)cc(C(=O)COC(=O)c2ccc[nH]c2=O)c1C	i	2%	i	2%	3.5µM*	4.5µM*
C/C(CC(=O)NC1CCCCCC1)=N\NC(=O)c1cnccn1	i	0.52µM*	i	-3%	8%	-6%
COc1ccc(C(=O)Nc2ccc(N3CCCC3)cc2)cc1Br	i	-9%	i	-3%	-3%	-13%
COc1ccc(N/N=C/c2c(C(=O)O)ccc3ccccc23)cc1	?	?	?	?	4.5µM*	1.4µM*
O=C(c1ccsc1)N1CCCC(N2CCN(c3cccc(C(F)(F)F)c3)CC2)C1 (centres undefined)	.	-4%	.	?	-4%	?
CC(=O)/C=C\c1cn(-c2ncc(C(F)(F)F)cc2Cl)c2ccccc12	?	?	21µM*	?	-3%	25%
Cc1cccn2cc(-c3c[nH]c4ccccc34)nc12	i	-41%[1.84 µM]	i	26%	-15%	-24%
CCN1CCN(Cc2c(O)ccc3c(C)c(-c4ccc(OC)cc4)c(=O)oc23)CC1	i	.	i	.	.	.
CCN(CC)S(=O)(=O)c1ccc(OC(C)C)c(NC(=O)C2=COCCO2)c1	7.3µM*	2%	i	7%	.	.
OC[C@@H]1CN(Cc2ccc(Cl)cc2)C[C@H](n2cnc3c(Nc4ccccc4)ncnc32)O1	i	.	i	.	.	.
COc1cc(OC)cc(C2=Nn3c(nnc3-c3ccccc3OC)SC2)c1	.	.	.	.	-7%	-11%
CC(C)(C)OC(=O)N1CCC[C@H]1c1nnc(SCc2ccccc2)o1	?	-34%	i	?	7%	5%
O=C(N/N=C/c1ccc(N2CCOCC2)cc1)c1cccs1	i	6.5µM*	i	3%	-9%	?
Cc1cccc(C)c1N1CCN(C(=O)Nc2ccc3c(c2)OCCO3)CC1	4.6µM*	9%	i	7%	-19%	?
Cc1ccc2c(c1)C(=O)CCN2	i	-6%	i	1%	0%	-5%
C=CCn1c(C)cc(C(=O)Cn2nc(C(=O)O)c3ccccc3c2=O)c1C	i	-2%	i	16%	?	16µM*
COc1ccc(-c2c(-c3ccc(OCC(=O)NN)cc3O)n[nH]c2C)cc1	i	11%	i	7%	?	?
CCn1c(/C(C#N)=N/O)nc2ccccc21	?	-2%	i	6%	?	8.9µM*
COC(=O)c1cc2oc3ccccc3c2n1CC(=O)Nc1ccc(C)cc1Cl	?	.	i	.	.	.
O=C(Nc1ccc2sccc2c1)Nc1nnc(-c2ccncc2)s1	i	.	i	.	.	.
CCc1sc(C(=O)Nc2nccs2)cc1C	i	-9%	i	10%	?	7.9µM*

Screens: PubChem BioAssay, National Center for Advancing Translational Sciences (NCATS)
